Experimental data reported in PubChem BioAssay (NCI).
Compounds without any hit were thinned out: in the full panel of roughly 79,000, 15% have a hit. Calls of active or inactive are those of the source. Rule as the data show it: active = growth inhibition above about 70%; inactive = the rest.

What was measured:
[1] = NCI Yeast Anticancer Drug Screen. Data for the rad52 strain (AID 147);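 also: 0% = growth of vehicle-treated control cultures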; details: S. cerevisiae rad52 mutant growth inhibition, active compounds read high
Summary of the method: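 Inhibition of yeast growth, referenced to vehicle controls, was the measured output for a strain with defective DNA damage repair.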

[2] = NCI Yeast Anticancer Drug Screen. Data for the wt1 strain (AID 149);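 also: 0% = growth of vehicle-treated wt1 cultures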; details: S. cerevisiae wt1 strain (SPY 50644) growth inhibition, active compounds read high
Summary of the method: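 Each compound is tested on wt1 yeast and the loss of growth versus vehicle gives the inhibition value.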

[3] = NCI Yeast Anticancer Drug Screen. Data for the rad50EPP+ strain (AID 151);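 also: 0% = growth of vehicle-treated control cultures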; details: S. cerevisiae rad50 mutant strain, active compounds read high
Summary of the method: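 Genetically defined yeast (rad50EPP+, DNA damage repair alteration) is grown with compound, and inhibition of growth is expressed relative to vehicle-treated controls.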

[4] = NCI Yeast Anticancer Drug Screen. Data for the mgt1 strain (AID 153); details: S. cerevisiae mgt1 mutant growth inhibition, active compounds read high
Summary of the method: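 In the mgt1 strain, test compounds were added and growth inhibition was determined relative to vehicle-treated controls.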

[5] = NCI Yeast Anticancer Drug Screen. Data for the rad50 strain (AID 155);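 also: 0% = growth of vehicle-only cultures of the same strain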; details: S. cerevisiae rad50 strain growth inhibition, active compounds read high
Summary of the method: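 Vehicle-treated cultures provide the reference for the growth inhibition reported for compound-exposed, repair-deficient yeast.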

[6] = NCI Yeast Anticancer Drug Screen. Data for the mec2-1 strain (AID 157); details: S. cerevisiae mec2-1 strain, active compounds read high
Summary of the method: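 Each compound was tested on mec2-1 yeast, a strain altered in DNA damage repair or cell cycle control. Growth inhibition is reported relative to vehicle.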

[7] = NCI Yeast Anticancer Drug Screen. Data for the rad14 strain (AID 159);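 also: 0% = growth of vehicle-treated control cultures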; details: S. cerevisiae rad14 strain growth inhibition, active compounds read high
Summary of the method: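 Inhibition of growth is reported for a repair-deficient yeast mutant following compound treatment, calculated relative to cultures that received vehicle.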

[8] = NCI Yeast Anticancer Drug Screen. Data for the sgs1 mgt1 strain (AID 161);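 also: 0% = growth of cultures given vehicle only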; details: S. cerevisiae sgs1 mgt1 strain, active compounds read high
Summary of the method: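 Mutant yeast exposed to compound; growth scored against vehicle-only wells.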

[9] = NCI Yeast Anticancer Drug Screen. Data for the CLN2oe strain (AID 163);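 also: 0% = growth of vehicle-only control cultures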; details: S. cerevisiae CLN2oe strain, active compounds read high
Summary of the method: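 First, the altered yeast strain was treated with each compound; second, its growth was measured; finally, inhibition was derived by comparison with vehicle controls.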

[10] = NCI Yeast Anticancer Drug Screen. Data for the cln2 rad14 strain (AID 165);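 also: 0% = growth equal to vehicle treated cultures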; details: S. cerevisiae cln2 rad14 strain, active compounds read high
Summary of the method: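 Test compounds were added to cln2 rad14 yeast cultures; inhibition of growth was then determined by comparison with vehicle treatment.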

[11] = NCI Yeast Anticancer Drug Screen. Data for the bub3 strain (AID 167); details: S. cerevisiae bub3 mutant strain, active compounds read high
Summary of the method: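 Mutant yeast screening strain plus compound; vehicle-treated cultures serve as the 0% inhibition reference.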

[12] = NCI Yeast Anticancer Drug Screen. Data for the wt2 strain (AID 169); details: S. cerevisiae wt2 strain growth inhibition, active compounds read high
Summary of the method: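 The panel's yeast strains carry defined changes in DNA repair or cell cycle genes. Each strain is grown with compound, and growth loss is scored relative to vehicle.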

[13] = NCI Yeast Anticancer Drug Screen. Data for the mlh1 strain (AID 171);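 also: 0% = growth of vehicle-treated control cultures of the same strain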; details: S. cerevisiae mlh1 strain growth inhibition, active compounds read high
Summary of the method: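 Inhibition values reflect reduced yeast growth in the presence of compound, referenced to vehicle controls, using a strain chosen for its alteration in DNA repair or cell cycle control.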

[14] = NCI Yeast Anticancer Drug Screen. Data for the sgs1 strain (AID 173);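 also: 0% = growth of vehicle-only control cultures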; details: S. cerevisiae sgs1 mutant, active compounds read high
Summary of the method: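 Vehicle-treated cultures served as reference for growth inhibition of a yeast strain altered in DNA damage repair or cell cycle control after compound exposure.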

[15] = NCI Yeast Anticancer Drug Screen. Data for the mlh1 rad18 strain (AID 175); details: S. cerevisiae mlh1 rad18 strain growth inhibition, active compounds read high
Summary of the method: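 Inhibition values reflect reduced growth of mutant yeast versus vehicle-treated controls following compound exposure; the mutations affect DNA damage repair.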

[16] = NCI Yeast Anticancer Drug Screen. Data for the rad18 strain (AID 177); details: S. cerevisiae rad18 mutant growth inhibition, active compounds read high
Summary of the method: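 Steps: expose repair-mutant yeast to compound; measure growth; express as inhibition relative to vehicle control.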

[17] = at 5.0 µM (retest, dose inferred, filed as 0.5)
[18] = at 50.0 µM (retest, dose inferred, filed as 5.0)

Measured: growth inhibition

COc1ccc2cc3c4cc5c(cc4cc[n+]3cc2c1OC)OCO5
active: [1]; at 11.0 µM 75% | [1]; at 33.0 µM 94% | [1]; at 100.0 µM 97% | [2]; at 33.0 µM 84% | [2]; at 100.0 µM 95% | [3]; at 33.0 µM 77% | [3]; at 100.0 µM 88% | [4]; at 33.0 µM 89% | [4]; at 100.0 µM 97% | [5]; at 3.7 µM 70% | [5]; [17] 76% | [5]; at 11.0 µM 88% | [5]; at 33.0 µM 94% | [5]; [18] 96% | [5]; at 50.0 µM 97.1% | [5]; at 100.0 µM 97% | [6]; at 33.0 µM 89% | [6]; [18] 97% | [6]; at 50.0 µM 92.2% | [6]; at 100.0 µM 97% | [7]; at 11.0 µM 78% | [7]; at 33.0 µM 96% | [7]; at 100.0 µM 98% | [8]; [18] 97% | [8]; at 50.0 µM 93.3% | [9]; at 33.0 µM 79% | [9]; at 100.0 µM 97% | [10]; [18] 94% | [10]; at 50.0 µM 89.2% | [11]; at 33.0 µM 88% | [11]; [18] 96% | [11]; at 50.0 µM 97.6% | [11]; at 100.0 µM 98% | [12]; at 33.0 µM 87% | [12]; at 100.0 µM 97% | [13]; at 33.0 µM 87% | [13]; at 100.0 µM 97% | [14]; at 11.0 µM 83% | [14]; at 33.0 µM 96% | [14]; at 100.0 µM 98% | [15]; [18] 97% | [15]; at 50.0 µM 97% | [16]; at 33.0 µM 89% | [16]; at 100.0 µM 97%
inactive: [1]; at 1.2 µM 22% | [1]; at 3.7 µM 48% | [2]; at 1.2 µM 8% | [2]; at 3.7 µM 29% | [2]; at 11.0 µM 50% | [3]; at 1.2 µM 0% | [3]; at 3.7 µM 20% | [3]; at 11.0 µM 60% | [4]; at 1.2 µM 15% | [4]; at 3.7 µM 39% | [4]; at 11.0 µM 62% | [5]; at 1.2 µM 33% | [6]; at 1.2 µM 9% | [6]; at 3.7 µM 32% | [6]; [17] 57% | [6]; at 11.0 µM 55% | [7]; at 1.2 µM 18% | [7]; at 3.7 µM 46% | [8]; [17] 68% | [9]; at 1.2 µM 13% | [9]; at 3.7 µM 29% | [9]; at 11.0 µM 49% | [10]; [17] 55% | [11]; at 1.2 µM 6% | [11]; at 3.7 µM 19% | [11]; [17] 43% | [11]; at 11.0 µM 46% | [12]; at 1.2 µM 38% | [12]; at 3.7 µM 32% | [12]; at 11.0 µM 62% | [13]; at 1.2 µM 12% | [13]; at 3.7 µM 31% | [13]; at 11.0 µM 53% | [14]; at 1.2 µM 24% | [14]; at 3.7 µM 28% | [15]; [17] 63% | [16]; at 1.2 µM 8% | [16]; at 3.7 µM 28% | [16]; at 11.0 µM 53%

Brc1ccc(B2Nc3ccccc3N2)cc1
active: [5]; at 50.0 µM 73.8% | [8]; [18] 77% | [8]; at 50.0 µM 82.1% | [10]; at 50.0 µM 71.7% | [11]; [18] 73% | [11]; at 50.0 µM 84.8% | [15]; [18] 87% | [15]; at 50.0 µM 82.5%
inactive: [1]; at 1.2 µM 3% | [1]; at 3.7 µM 14% | [1]; at 11.0 µM 29% | [1]; at 33.0 µM 42% | [1]; at 100.0 µM 46% | [2]; at 1.2 µM -2% | [2]; at 3.7 µM -1% | [2]; at 11.0 µM 16% | [2]; at 33.0 µM 31% | [2]; at 100.0 µM 40% | [3]; at 1.2 µM 10% | [3]; at 3.7 µM 19% | [3]; at 11.0 µM 29% | [3]; at 33.0 µM 34% | [3]; at 100.0 µM 42% | [4]; at 1.2 µM -5% | [4]; at 3.7 µM -2% | [4]; at 11.0 µM 10% | [4]; at 33.0 µM 25% | [4]; at 100.0 µM 5% | [5]; at 1.2 µM 6% | [5]; at 3.7 µM 14% | [5]; [17] 21% | [5]; at 11.0 µM 29% | [5]; at 33.0 µM 44% | [5]; [18] 53% | [5]; at 100.0 µM 54% | [6]; at 1.2 µM 1% | [6]; at 3.7 µM 6% | [6]; [17] 17% | [6]; at 11.0 µM 18% | [6]; at 33.0 µM 31% | [6]; [18] 59% | [6]; at 50.0 µM 56.8% | [6]; at 100.0 µM 46% | [7]; at 1.2 µM 13% | [7]; at 3.7 µM 24% | [7]; at 11.0 µM 37% | [7]; at 33.0 µM 53% | [7]; at 100.0 µM 63% | [8]; [17] 31% | [9]; at 1.2 µM -3% | [9]; at 3.7 µM 5% | [9]; at 11.0 µM 29% | [9]; at 33.0 µM 39% | [9]; at 100.0 µM 43% | [10]; [17] 12% | [10]; [18] 40% | [11]; at 1.2 µM 9% | [11]; at 3.7 µM 19% | [11]; [17] 30% | [11]; at 11.0 µM 15% | [11]; at 33.0 µM 43% | [11]; at 100.0 µM 52% | [12]; at 1.2 µM -4% | [12]; at 3.7 µM -4% | [12]; at 11.0 µM 6% | [12]; at 33.0 µM 17% | [12]; at 100.0 µM 27% | [13]; at 1.2 µM 0% | [13]; at 3.7 µM 6% | [13]; at 11.0 µM 17% | [13]; at 33.0 µM 28% | [13]; at 100.0 µM 44% | [14]; at 1.2 µM 0% | [14]; at 3.7 µM 6% | [14]; at 11.0 µM 23% | [14]; at 33.0 µM 35% | [14]; at 100.0 µM 45% | [15]; [17] 47% | [16]; at 1.2 µM -2% | [16]; at 3.7 µM 1% | [16]; at 11.0 µM 13% | [16]; at 33.0 µM 23% | [16]; at 100.0 µM 36%
